# In ChEMBL document CHEMBL2218924, “A broad activity screen in support of a chemogenomic map for kinase signalling research and drug discovery” (Biochem J, 2013):
# Target: T1, Serine/threonine-protein kinase haspin (Homo sapiens) (UniProt Q8TF76)
# T1 sequence (whole entry): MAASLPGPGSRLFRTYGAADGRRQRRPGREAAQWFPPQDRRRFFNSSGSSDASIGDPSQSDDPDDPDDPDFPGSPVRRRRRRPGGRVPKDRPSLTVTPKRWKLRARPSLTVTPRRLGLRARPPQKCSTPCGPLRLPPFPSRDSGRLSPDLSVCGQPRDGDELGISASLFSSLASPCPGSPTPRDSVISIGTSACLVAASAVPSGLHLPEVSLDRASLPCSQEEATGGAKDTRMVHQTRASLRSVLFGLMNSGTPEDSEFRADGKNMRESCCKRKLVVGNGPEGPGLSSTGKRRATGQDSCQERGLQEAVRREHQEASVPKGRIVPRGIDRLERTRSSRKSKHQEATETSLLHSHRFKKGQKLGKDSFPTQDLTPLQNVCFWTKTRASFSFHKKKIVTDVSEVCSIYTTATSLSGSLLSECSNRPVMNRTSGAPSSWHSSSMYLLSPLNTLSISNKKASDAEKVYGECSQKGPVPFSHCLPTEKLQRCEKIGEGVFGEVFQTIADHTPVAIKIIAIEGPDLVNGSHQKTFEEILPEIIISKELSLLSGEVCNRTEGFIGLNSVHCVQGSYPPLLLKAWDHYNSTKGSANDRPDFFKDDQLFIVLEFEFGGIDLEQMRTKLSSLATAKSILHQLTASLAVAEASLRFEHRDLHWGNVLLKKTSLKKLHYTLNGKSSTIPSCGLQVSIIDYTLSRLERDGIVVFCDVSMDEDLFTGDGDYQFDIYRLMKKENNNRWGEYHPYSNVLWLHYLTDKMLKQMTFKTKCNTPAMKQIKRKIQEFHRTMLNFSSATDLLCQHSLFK
# Conditions: at 1 µM
row,SMILES,residual activity
1,COc1ccc2c(c1)c(C1=C(c3c[nH]c4ccccc34)C(=O)NC1=O)cn2CCCN(C)C,98%
2,COc1cc2nccc(Oc3ccc(NC(=S)NC(=O)c4ccccc4C)cc3)c2cc1OC,80%
3,CC(C)(C)n1nc(Cc2cccc3ccccc23)c2c(N)ncnc21,79%
4,O=C(NC(NC(=S)Nc1ccc(F)c([N+](=O)[O-])c1)C(Cl)(Cl)Cl)C(c1ccccc1)c1ccccc1 (stereo unspecified),83%
5,O=C1NC(=O)c2c1c1c3ccccc3[nH]c1n1cncc21,8%
6,CCCCc1c(-c2ccc(OC)cc2)[nH]c2nccnc12,77%
7,Nc1ncnc2c1c(-c1ccc(Oc3ccccc3)cc1)cn2C1CCCC1,90%
8,O=C1Nc2ccccc2/C1=C\c1c(Cl)[nH]c2ccccc12,85%
9,O=c1cc(N2CCOCC2)oc2c1ccc1ccccc12,74%
10,CCCC(=O)Oc1ccc2[nH]c(C(=O)c3cc4ccccc4[nH]3)cc2c1,106%
11,CCN(CC)CCNC(=O)c1c(C)[nH]c(/C=C2\C(=O)Nc3ccc(Cl)cc32)c1C,43%
12,O=C(c1cc2cc(O)ccc2[nH]1)c1cc2cc(O)ccc2[nH]1,39%
13,CN(C)S(=O)(=O)c1ccc2c(c1)/C(=C/c1cc3c([nH]1)CCCC3)C(=O)N2,127%
14,Oc1cccc(-c2nc(N3CCOCC3)c3oc4ncccc4c3n2)c1,76%
15,NC(=O)Nc1sc(-c2ccc(F)cc2)cc1C(N)=O,63%
16,Cc1cc(C)c(/C=C2\C(=O)Nc3ccccc32)[nH]1,100%
17,O=C(c1ccccc1)c1ccc(N2CCOCC2)cc1O,98%
18,O=C(O)/C=C/c1cc(Br)c(Br)c(Br)c1Br,79%
19,CCCCc1c(-c2ccc(O)cc2)[nH]c2nccnc12,34%
20,O=c1cc(N2CCNCC2)oc2c(-c3ccccc3)cccc12,83%
21,O=C1Nc2ccc(Cl)cc2/C1=C/c1cc(Cl)c(O)c(Cl)c1,12%
22,CC(C)[C@H](CO)Nc1nc(Nc2cc(N)cc(Cl)c2)c2ncn(C(C)C)c2n1,57%
23,O=C1C(Cl)=C(N2C(=O)CCC2=O)C(=O)c2ccccc21,96%
24,Cn1c2ccccc2c2c3c(c4c5ccccc5n(CCC#N)c4c21)CNC3=O,11%
25,CC(C)c1nn(-c2c(Cl)cccc2Cl)c2nc(Cc3ccc(OCCO)cc3)[nH]c(=O)c12,97%

# Target: T1, Serine/threonine-protein kinase haspin (Homo sapiens)
# Conditions: at 10 µM
row,SMILES,residual activity
1,COc1ccc2c(c1)c(C1=C(c3c[nH]c4ccccc34)C(=O)NC1=O)cn2CCCN(C)C,56%
2,COc1cc2nccc(Oc3ccc(NC(=S)NC(=O)c4ccccc4C)cc3)c2cc1OC,35%
3,CC(C)(C)n1nc(Cc2cccc3ccccc23)c2c(N)ncnc21,16%
4,O=C(NC(NC(=S)Nc1ccc(F)c([N+](=O)[O-])c1)C(Cl)(Cl)Cl)C(c1ccccc1)c1ccccc1 (stereo unspecified),47%
5,Nc1ncnc2c1cnn2-c1ccccc1,83%
6,O=C1NC(=O)C(c2c[nH]c3ccccc23)=C1c1c[nH]c2ccccc12,69%
7,O=C1NC(=O)c2c1c1c3ccccc3[nH]c1n1cncc21,18%
8,CCCCc1c(-c2ccc(OC)cc2)[nH]c2nccnc12,27%
9,Nc1ncnc2c1c(-c1ccc(Oc3ccccc3)cc1)cn2C1CCCC1,44%
10,O=C1Nc2ccccc2/C1=C\c1c(Cl)[nH]c2ccccc12,61%
11,O=c1cc(N2CCOCC2)oc2c1ccc1ccccc12,26%
12,CCCC(=O)Oc1ccc2[nH]c(C(=O)c3cc4ccccc4[nH]3)cc2c1,99%
13,O=C1NC(=O)C(c2cn(CCCn3ccnc3)c3ccccc23)=C1Nc1ccccc1,52%
14,CCN(CC)CCNC(=O)c1c(C)[nH]c(/C=C2\C(=O)Nc3ccc(Cl)cc32)c1C,12%
15,O=C(c1cc2cc(O)ccc2[nH]1)c1cc2cc(O)ccc2[nH]1,7%
16,Oc1cccc(-c2nc(N3CCOCC3)c3oc4ncccc4c3n2)c1,32%
17,O=C(CCCc1ccc(-c2ccccc2F)cc1)Nc1ccc(O)cc1,98%
18,NC(=O)Nc1sc(-c2ccc(F)cc2)cc1C(N)=O,51%
19,Cc1cc(C)c(/C=C2\C(=O)Nc3ccccc32)[nH]1,77%
20,O=C(c1ccccc1)c1ccc(N2CCOCC2)cc1O,77%
21,O=C(O)/C=C/c1cc(Br)c(Br)c(Br)c1Br,71%
22,CCCCc1c(-c2ccc(O)cc2)[nH]c2nccnc12,12%
23,O=c1cc(N2CCNCC2)oc2c(-c3ccccc3)cccc12,38%
24,O=C1Nc2ccc(Cl)cc2/C1=C/c1cc(Cl)c(O)c(Cl)c1,1%
25,CC(C)[C@H](CO)Nc1nc(Nc2cc(N)cc(Cl)c2)c2ncn(C(C)C)c2n1,20%
26,Cn1c2ccccc2c2c3c(c4c5ccccc5n(CCC#N)c4c21)CNC3=O,8%
27,CC(C)c1nn(-c2c(Cl)cccc2Cl)c2nc(Cc3ccc(OCCO)cc3)[nH]c(=O)c12,56%

# Target: Tyrosine-protein kinase HCK (Homo sapiens) (UniProt P08631)
# Conditions: at 1 µM
# Tyrosine-protein kinase HCK (Homo sapiens), sequence (P08631 2-526 limits assumed): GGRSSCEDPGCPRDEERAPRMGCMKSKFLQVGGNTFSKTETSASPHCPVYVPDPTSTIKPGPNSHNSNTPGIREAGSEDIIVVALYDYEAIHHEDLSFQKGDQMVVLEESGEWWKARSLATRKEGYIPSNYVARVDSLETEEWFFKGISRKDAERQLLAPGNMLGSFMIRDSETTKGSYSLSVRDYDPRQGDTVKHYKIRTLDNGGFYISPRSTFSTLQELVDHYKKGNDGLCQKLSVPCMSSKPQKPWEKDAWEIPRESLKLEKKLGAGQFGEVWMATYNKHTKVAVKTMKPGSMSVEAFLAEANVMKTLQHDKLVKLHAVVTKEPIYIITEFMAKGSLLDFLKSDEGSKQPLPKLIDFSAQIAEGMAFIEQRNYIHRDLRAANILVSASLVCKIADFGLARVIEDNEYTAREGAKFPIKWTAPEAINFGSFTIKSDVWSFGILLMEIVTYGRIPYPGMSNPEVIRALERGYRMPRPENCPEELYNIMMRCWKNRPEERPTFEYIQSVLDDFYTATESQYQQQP
row,SMILES,residual activity
1,COc1ccc2c(c1)c(C1=C(c3c[nH]c4ccccc34)C(=O)NC1=O)cn2CCCN(C)C,65%
2,COc1cc2nccc(Oc3ccc(NC(=S)NC(=O)c4ccccc4C)cc3)c2cc1OC,7%
3,CC(C)(C)n1nc(Cc2cccc3ccccc23)c2c(N)ncnc21,32%
4,O=C(NC(NC(=S)Nc1ccc(F)c([N+](=O)[O-])c1)C(Cl)(Cl)Cl)C(c1ccccc1)c1ccccc1 (stereo unspecified),80%
5,Nc1ncnc2c1cnn2-c1ccccc1,83%
6,O=C1NC(=O)c2c1c1c3ccccc3[nH]c1n1cncc21,54%
7,CCCCc1c(-c2ccc(OC)cc2)[nH]c2nccnc12,60%
8,COc1cc2c(cc1OC)-c1n[nH]c(Nc3cccc(F)c3)c1C2,22%
9,Nc1ncnc2c1c(-c1ccc(Oc3ccccc3)cc1)cn2C1CCCC1,2%
10,O=C1Nc2ccccc2/C1=C\c1c(Cl)[nH]c2ccccc12,79%
11,O=c1cc(N2CCOCC2)oc2c1ccc1ccccc12,85%
12,CCCC(=O)Oc1ccc2[nH]c(C(=O)c3cc4ccccc4[nH]3)cc2c1,70%
13,O=C1NC(=O)C(c2cn(CCCn3ccnc3)c3ccccc23)=C1Nc1ccccc1,80%
14,CCN(CC)CCNC(=O)c1c(C)[nH]c(/C=C2\C(=O)Nc3ccc(Cl)cc32)c1C,13%
15,O=C(c1cc2cc(O)ccc2[nH]1)c1cc2cc(O)ccc2[nH]1,23%
16,CN(C)S(=O)(=O)c1ccc2c(c1)/C(=C/c1cc3c([nH]1)CCCC3)C(=O)N2,10%
17,O=C(CCCc1ccc(-c2ccccc2F)cc1)Nc1ccc(O)cc1,96%
18,NC(=O)Nc1sc(-c2ccc(F)cc2)cc1C(N)=O,24%
19,Cc1cc(C)c(/C=C2\C(=O)Nc3ccccc32)[nH]1,60%
20,O=C(c1ccccc1)c1ccc(N2CCOCC2)cc1O,83%
21,O=C(O)/C=C/c1cc(Br)c(Br)c(Br)c1Br,59%
22,CCCCc1c(-c2ccc(O)cc2)[nH]c2nccnc12,64%
23,O=c1cc(N2CCNCC2)oc2c(-c3ccccc3)cccc12,79%
24,O=C1Nc2ccc(Cl)cc2/C1=C/c1cc(Cl)c(O)c(Cl)c1,61%
25,CC(C)[C@H](CO)Nc1nc(Nc2cc(N)cc(Cl)c2)c2ncn(C(C)C)c2n1,27%
26,O=C1C(Cl)=C(N2C(=O)CCC2=O)C(=O)c2ccccc21,71%
27,Cn1c2ccccc2c2c3c(c4c5ccccc5n(CCC#N)c4c21)CNC3=O,31%
28,CC(C)c1nn(-c2c(Cl)cccc2Cl)c2nc(Cc3ccc(OCCO)cc3)[nH]c(=O)c12,75%
29,Nc1nc(Nc2ccc(S(N)(=O)=O)cc2)nn1C(=O)c1c(F)cccc1F,71%
